PubChem BioAssay (EPA / NIEHS)
Calls of active or inactive are those of the source. How the source made its calls: active means hit-call score of the fitted dose curve at least 0.9, where 1 is the maximum; inactive means score below 0.9.

Experiment: CCTE_Padilla_ZF_Score.Position: CCTE's 144 Hour Post-fertilization zebrafish Assay Score for Position, Padilla Lab (AID 2284409)
Procedure: CCTE_Padilla_ZF_Phenotype_Score is a whole embryo, multiplexed assay using zebrafish ova exposed for 144 hours post fertilization on a 96-well plate.CCTE_Padilla_ZF_Score.Position is one of one assay component(s) measured or calculated from the CCTE_Padilla_ZF_Phenotype_Score assay. It is designed to make measurements of zebrafish development as detected with brightfield microscopy of developing zebrafish embryos.Data from the assay component CCTE_Padilla_ZF_Score.Position was analyzed into 1 assay endpoints. This assay endpoint, CCTE_Padilla_ZF_Score.Position, was analyzed in the positive analysis fitting direction relative to DMSO as the negative control and baseline of activity. Using a type of viability reporter, gain-of-signal activity can be used to understand changes in developmentals as they relate to the whole embryo. To generalize the intended target to other relatable targets, this assay endpoint is annotated to the zebrafish development intended target family, where the subfamily is embryonic mobility.
Zebrafish husbandry: Wild type adult zebrafish (Danio rerio; undefined outbred stock obtained from Aquatic Research Organisms, Hampton, NH, 03842) were housed in an AAALAC-approved animal facility at 28C with a 14:10 h light: dark cycle (lights on at 08:30 h). Adult fish (2-3 females per male; density = 15-20 adults per tank) were kept in one of several 9-liter (L) flow-through colony tanks (Aquaneering Inc., San Diego, CA). All adults in a colony tank were placed in a 2 L (static) breeding tank (Aquatic Habitats, Apopka, FL) one hour prior to light onset. Typically, adults from two to three colony tanks were mated on the same day. Two hours after light onset the adults were returned to the colony tank. All embryos were gathered from each breeder tank, pooled, and placed in a 28C water bath for 2 h, followed by two washes with 0.06% bleach (v/v) in 10% Hanks' Balanced Salt Solution (13.7 mM NaCl 0.54 mM KCl, 25 uM Na2HPO4, 130 uM CaCl2 100 um MgSO4 and 420 um NaHCO3,), hereafter referred to as Hanks' solution, for 5 min in order to remove any residual bacteria or fungi. Immediately following washing, the embryos were examined, and healthy embryos were separated from dead or unfertilized eggs and moved into fresh Hanks'. Chemical exposures: Zebrafish embryos were exposed in 96-well plates. Between 6- and 8-hours post fertilization (hpf), healthy embryos (with chorions) were transferred, one embryo per well, into 96 well (0.5 mL) microtiter plates (Cell Culture-Treated, Flat-Bottom Microplate 96 well [Corning Costar, Kennebunk, ME; Cat 09-761-145]) filled with 200 uL of Hanks' solution. A random number generator was used to assign the order in which the rows of embryos were plated in 96 well plates each week. After plating, the embryos were dosed with 0.8 uL of the chemical dosing solution then immediately sealed with AlumaSeal II (Excel Scientific Inc, Victorville, CA) to prevent volatilization of the chemicals, and then placed in a leakproof secondary container. These containers were placed in an incubator maintained on a 14:10 h light: dark cycle at 26C for rearing. On 5 dpf, live larvae were gently moved out of the plate with test chemicals and into a new 96 well mesh plate (Millipore Corp., Bedford, MA) with just the Hanks' solution. Once within the mesh well plate, the animals were rinsed with 400 uL of fresh Hanks' three times, and then the plates were covered with a non-adhesive material (Microseal A, BioRad, Hercules, CA), plate lid added, and then plate sides wrapped in Parafilm (PM992, Bermis Company, Neenah, WI), and returned to the incubator. […]

Row | Structure (SMILES) | outcome | AC50
1 | O=C(O)C(F)(F)C(F)(F)C(F)(F)C(F)(F)F | inactive | –
2 | O=C(O)C(F)(F)C(F)(F)C(F)(F)C(F)(F)C(F)(F)C(F)(F)C(F)(F)C(F)(F)Cl | – | 70.4 µM (active)
3 | C=CC(=O)OCC(F)(F)C(F)(F)C(F)(F)C(F)(F)C(F)(F)C(F)(F)C(F)(F)F | inactive | –
4 | FC(F)(F)C(F)(F)C(F)(F)C(F)(F)C(F)(F)C(F)(F)CC1CO1 (stereo not given) | inactive | –
5 | C=CC(=O)OCC(F)(F)C(F)(F)C(F)(F)C(F)(F)COC(=O)C=C | inactive | –
6 | NC(=O)C(F)(F)C(F)(F)C(F)(F)C(F)(F)F | inactive | –
7 | OCCCC(F)(F)C(F)(F)C(F)(F)C(F)(F)C(F)(F)C(F)(F)C(F)(F)F | inactive | –
8 | FC(F)(F)C(F)(F)C(F)(F)C(F)(F)C(F)(F)C(F)(F)C(F)(F)Br | inactive | –
9 | FC(F)(F)C(F)(F)C(F)(F)C(F)(F)CCI | inactive | –
10 | O=S(=O)(OCC(F)F)C(F)(F)F | inactive | –
11 | CCCCCCCCC(F)(F)C(F)(F)C(F)(F)C(F)(F)C(F)(F)C(F)(F)F | inactive | –
12 | CC(C)(C)C(=O)CC(=O)C(F)(F)C(F)(F)C(F)(F)F | – | 29 µM (active)
13 | O=C(O)C(F)(OC(F)(F)C(F)(OC(F)(F)C(F)(OC(F)(F)C(F)(F)C(F)(F)F)C(F)(F)F)C(F)(F)F)C(F)(F)F (stereo not given) | inactive | –
14 | O=C(O)C=C(C(F)(F)F)C(F)(F)F | inactive | –
15 | N=C(N)C(F)(F)C(F)(F)C(F)(F)C(F)(F)C(F)(F)C(F)(F)C(F)(F)F | inactive | –
16 | Cc1ccc(S(=O)(=O)OCC(F)(F)C(F)(F)C(F)(F)C(F)(F)C(F)(F)C(F)F)cc1 | inactive | –
17 | FC(F)(F)C(F)(F)C(F)(F)CI | inactive | –
18 | FC(F)(F)C(F)(F)C(F)(F)C(F)(F)C(F)(F)C(F)(F)C(F)(F)I | inactive | –
19 | O=C(O)C(F)(F)C(F)(F)C(F)(F)C(F)(F)C(F)(F)C(F)(F)C(F)(F)C(F)(F)C(F)(F)C(F)(F)C(F)(F)C(F)(F)F | inactive | –
20 | C=C(C)C(=O)OCC(F)(F)C(F)(F)C(F)(F)F | inactive | –

Row | Structure (SMILES) | outcome | AC50
21 | C=C(C)C(=O)OCC(F)(F)C(F)(F)C(F)(F)C(F)(F)C(F)(F)C(F)(F)C(F)(F)F | inactive | –
22 | OCC(F)(F)C(F)(F)C(F)(F)C(F)F | inactive | –
23 | O=C(Cl)C(F)(F)C(F)(F)C(F)(F)C(F)(F)C(F)(F)C(F)(F)C(F)(F)C(F)(F)F | inactive | –
24 | FC(F)(Br)C(F)(F)C(F)(F)C(F)(F)C(F)(F)C(F)(F)Br | inactive | –
25 | FC(F)(F)C(F)(F)C(F)(F)C(F)(F)C(F)(F)C(F)(F)C(F)(F)C(F)(F)F | inactive | –
26 | OCC(F)(F)C(F)(F)C(F)(F)C(F)(F)C(F)(F)C(F)F | inactive | –
27 | O=C(O)C(F)(F)C(F)(F)C(F)F | inactive | –
28 | FC(F)(F)C(F)(F)C(F)(F)N(C(F)(F)C(F)(F)C(F)(F)F)C(F)(F)C(F)(F)C(F)(F)F | inactive | –
29 | OCCCC(F)(F)C(F)(F)C(F)(F)F | inactive | –
30 | O=P(O)(O)OCCC(F)(F)C(F)(F)C(F)(F)C(F)(F)C(F)(F)C(F)(F)F | inactive | –
31 | FC(F)(I)C(F)(F)C(F)(F)C(F)(F)I | inactive | –
32 | FC(F)(F)C(F)(F)C(F)(F)C(F)(F)C(F)(F)CCI | inactive | –
33 | FC(F)(F)C(F)(F)C(F)(F)C(F)(F)C(F)(F)C(F)(F)C(F)(F)C(F)(F)CCS | inactive | –
34 | C=CC(F)(F)C(F)(F)C(F)(F)C(F)(F)C(F)(F)C(F)(F)C(F)(F)C(F)(F)F | inactive | –
35 | O=C(CC(=O)C(F)(F)C(F)(F)F)C(F)(F)F | inactive | –
36 | O=C(O)C(F)(F)C(F)(F)C(F)(F)C(F)(F)C(F)(F)C(F)(F)C(F)(F)C(F)(F)C(F)(F)C(F)(F)C(F)(F)C(F)(F)C(F)(F)F | inactive | –
37 | O=C(O)C(F)(OC(F)(F)C(F)(OC(F)(F)C(F)(F)C(F)(F)F)C(F)(F)F)C(F)(F)F (stereo not given) | inactive | –
38 | O=C(O)C(F)(F)C(F)(F)OC(F)(F)F | inactive | –
39 | O=S(=O)(O)C(F)(F)C(F)(F)C(F)(F)C(F)(F)C(F)(F)C(F)(F)C(F)(F)F | – | 22 µM (active)
40 | O=C(O)C(F)(F)C(F)(F)F | inactive | –
